Compound activity (PubChem BioAssay)
This is one part of a sample in which hits are shown more often than they occur.
TTR transcr act: increases transthyretin transcription; SH-SY5Y TTR promoter Gaussia luciferase, luminescence; 100% = recombinant luciferase protein wells; hit rate 1.3% among 92,000; activation, % at 16.7 µM; AID 1117267;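 active = activation above the mean of all tested compounds plus 3 SD, cut at about 9.5% in these data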;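 also: cells exposed to compounds for one day before reading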
HuH7 TTR inh: HuH7 TTR transcription inhibition, counter-screen | shares compounds with TTR transcr act | HuH7 TTR promoter-Gaussia luciferase reporter, luminescence | inhibition, % at 16.7 µM | hit rate 4% among 1,100;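 active = average inhibition above the solvent-only control wells' mean plus 3 SD, cut at about 15% in these data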;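 also: inhibitors lower well luminescence so higher value means more inhibition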
TTR up confirm: human TTR transcription activation, confirmation | shares compounds with TTR transcr act | 1,100 tested, under 10 active | SHSY5Y TTR promoter Gaussia luciferase, luminescence; 100% = purified Lucia enzyme wells, no cells | activation, % at 16.7 µM | AID 1117280;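 active = mean activation above a set limit taken from the earlier primary screen, cut at about 11% in these data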
Large screens that a line does not name were inactive (follow-up assays come after a bar, where shown).

COC(=O)C1=C(c2ccc(OC(F)(F)F)cc2)C[C@@H]2CC[C@H]1N2C(=O)NCCO	none
CCC1(CC)COP(=O)(OCC(Cl)CCl)OC1 (centres undefined)	none
COC(=O)C1=C(c2ccc(F)cc2OCc2ccccc2)C[C@@H]2CC[C@H]1N2C(=O)NCc1ccco1	TTR transcr act 14.6 | HuH7 TTR inh inactive | TTR up confirm inactive
CCC(=NCCCn1ccnc1)c1c(O)n(-c2ccc(OC)cc2)c(=O)[nH]c1=O	TTR transcr act 16.6 | HuH7 TTR inh inactive | TTR up confirm inactive
CC/C(=N\Nc1ccccc1)c1c(O)n(-c2ccc(OC)cc2)c(=O)[nH]c1=O	none
C=CCCC(NC(=O)OCc1ccccc1)P(=O)(Oc1ccccc1)Oc1ccccc1 (centres undefined)	none
COC(=O)C1=C(c2ccc(F)cc2OCc2ccccc2)C[C@@H]2CC[C@H]1N2C(=O)NCC1CC1	none
COc1cc(CCN)c(OC)cc1C	none
Cc1ccc(O)c(CN2CCC3CCC(C3)C2)c1 (centres undefined)	none
CC12CCC(=O)C=C1CCC1C2CCC2(C)C(O)(C(=O)CO)CCC12O (centres undefined)	none
CC(C)(C)C(=O)C(Oc1ccc(Cl)cc1)n1cncn1 (centres undefined)	none
CC1=C2CCC3C(CCC4=CC(=O)CCC43C)C2CC1 (centres undefined)	none
COC(=O)C1=C(c2c(C)noc2C)C[C@@H]2CC[C@H]1N2C(=O)NCCCOC(C)C	none
CC(C)(C)Cc1nnc(NC(=O)COc2ccc(Cl)cc2Cl)o1	none
OCCN1C2CCC1CC(O)(c1ccc(F)cc1)C2 (centres undefined)	none
O=C(C(=O)N1CCC2(CC1)OCCO2)c1c[nH]c2ccccc12	TTR transcr act 10.5 | HuH7 TTR inh inactive | TTR up confirm inactive
CN1CC[C@]23c4c5ccc(OC6OC(C(=O)O)[C@@H](O)C(O)[C@H]6O)c4OC2C(O)C=CC3[C@H]1C5 (some centres undefined)	none
CC(=O)N1Cc2cnnn2-c2ccccc2C1(C#N)Cc1ccccc1 (centres undefined)	none
CCCOC(=O)C1C2CCC(O2)C1C(=O)O (centres undefined)	none
CN1CCC(=O)N(CCN=[N+]=[N-])CC1	none
C[C@H](NC(=O)OCc1ccccc1)[P+](=O)O	none
CCn1c(C)c(C(=O)O)c2cc(OC)ccc21	none
Cc1ccccc1-n1c(O)c(/C=N/c2nccs2)c(=O)[nH]c1=O	none
CCc1nn(CC(=O)N2CCC3(CC2)OCCO3)c(=O)c2cc3ccccc3n12	none
CCC(=NCc1cccnc1)c1c(O)n(-c2ccccc2)c(=O)[nH]c1=O	none
CCC1CCC(C)N(N=O)C1 (centres undefined)	none
CSc1cccc(NP2(=O)OCC(C)([N+](=O)[O-])CO2)c1 (centres undefined)	none
Cc1cccn2c(NCC3CCCO3)c(C(C)C)nc12 (centres undefined)	TTR transcr act 27.0 | HuH7 TTR inh inactive | TTR up confirm inactive
COC(=O)C1=C(c2ccc(F)cc2OCc2ccccc2)C[C@@H]2CC[C@H]1N2C(=O)NCc1ccccc1	none
O=C(NC1CN2CCC1CC2)c1ccc(Cl)cc1 (centres undefined)	none
Cc1ccc(C(O)P(=O)(Oc2ccccc2)Oc2ccccc2)cc1 (centres undefined)	none
COC(=O)C1=C(c2ccc3ccccc3c2)C[C@@H]2CC[C@H]1N2C	none
COC(=O)C1=C(c2ccc(Cl)c(C(F)(F)F)c2)C[C@@H]2CC[C@H]1N2C(=O)N1CCC(O)(c2ccc(Cl)cc2)CC1	none
COC(=O)C1=C(c2ccc(OC(F)(F)F)cc2)C[C@@H]2CC[C@H]1N2C(=O)NC1CC1	TTR transcr act 10.2 | HuH7 TTR inh inactive | TTR up confirm inactive
CC(=O)OC1C=CC2[C@H]3Cc4ccc(O)c5c4[C@@]2(CCN3C)C1O5 (some centres undefined)	TTR transcr act 16.8 | HuH7 TTR inh inactive | TTR up confirm inactive
CNC(=O)O/N=C/c1nn(C(=O)C(C)(C)C)cc1Br	none
COC(=O)C1=C(c2cc3ccccc3s2)C[C@@H]2CC[C@H]1N2C	TTR transcr act 14.3
Cc1nc2ccccc2c(=O)n1/N=C/c1cc(Br)cc(Br)c1O	none
N#CC12CC(=O)N1Cc1cnnn1-c1ccccc12 (centres undefined)	none
OC1(c2ccc(F)cc2)CC2CCC(C1)N2Cc1nnnn1C1CCCCC1 (centres undefined)	TTR transcr act 23.4 | HuH7 TTR inh inactive | TTR up confirm inactive
C[C@H]1[C@@H](c2ccccc2)O[C@@H](c2ccccc2Br)N1C	TTR transcr act 10.7 | HuH7 TTR inh inactive | TTR up confirm inactive
COC(=O)C1=C(c2cc3ccccc3s2)C[C@@H]2CC[C@H]1N2C(=O)NC1CC1	none
Cc1cccc(-n2c(O)c(/C=C/C=Nc3ccccc3)c(=O)[nH]c2=O)c1	none
COC(=O)C1=C(c2ccc(OC(F)(F)F)cc2)C[C@@H]2CC[C@H]1N2C(=O)NCC1CC1	none
CCc1ccccc1N1C(=O)CC(=O)NC1=O	TTR transcr act 9.8 | HuH7 TTR inh inactive | TTR up confirm inactive
COC(=O)C1=C(c2ccc(Cl)c(C(F)(F)F)c2)C[C@@H]2CC[C@H]1N2C(=O)NCc1cc(C)oc1C(F)(F)F	none
CN1C2CCC1CC(=NO)C2	TTR transcr act 26.5 | HuH7 TTR inh inactive | TTR up confirm inactive
O=C(c1ccccc1)N1CCC2(CC1)OCCO2	none
C=CCOC(=O)N1Cc2ccccc2-n2nncc2C1	none
O=C1CC(=O)N(c2ccc(Cl)cc2)C(=O)N1	none
Cc1cccc(N=Cc2c(O)n(-c3ccccc3C)c(=O)[nH]c2=O)c1	TTR transcr act 12.7 | HuH7 TTR inh inactive | TTR up confirm inactive
Cc1cc(O)c2c(c1)C(=O)[C@@]13C(=C2O)C(=O)[C@H]2C(O)[C@@H]1[C@H]1C(O)[C@@H]3C(=O)C3=C(O)c4c(O)cc(C)cc4C(=O)[C@@]312 (some centres undefined)	none
CC1C=CCCC12C(=O)NC(=O)NC2=O (centres undefined)	none
CC(C(=O)c1c[nH]c2ccccc12)N1CCOCC1 (centres undefined)	none
CC(=O)NN1C(=O)c2ccccc2NC1c1cccnc1 (centres undefined)	none
CCC1CN1P(=O)(N1CCCC1)N1CC1CC (centres undefined)	none
Cn1cc(P(=S)(c2ccccc2)c2ccccc2)c2ccccc21	none
CNC(=O)O/N=C(\C)Cc1nnn(-c2cc(C)on2)n1	none
CC1CCCN(C(=O)CN2C3CCC2CC(O)(c2ccc(F)cc2)C3)C1 (centres undefined)	none
CC[C@]12CCN(CC3(O)CC3)[C@H](Cc3ccc(O)cc31)C2(C)C	none
COC(=O)[C@@]1(O)c2c(oc3cccc(O)c3c2=O)C=C[C@H]1O	none
CN1CC[C@]23c4c5ccc(O)c4OC2C(O)C=CC3[C@H]1C5 (some centres undefined)	none
COc1ccc(-n2c(C)cc(C(=O)C[N+]34CCN(CC3)CC4)c2C)cc1	TTR transcr act 9.9 | HuH7 TTR inh inactive | TTR up confirm inactive
Oc1ccc2c3c1O[C@H]1c4[nH]c5c(c4CC4(O)C(C2)N(CC2CC2)CCC314)CC1(O)[C@H]2Cc3ccc(O)c4c3[C@@]1(CCN2CC1CC1)C5O4 (some centres undefined)	none
O=c1[nH]c2ccccc2n1C1CCN(C(c2ccccc2OC(F)(F)F)c2nnnn2-c2ccc3c(c2)OCCO3)CC1 (centres undefined)	none
